USP17 inh = blocks human USP17 ubiquitin-rhodamine cleavage | purified USP17, Ub-rhodamine cleavage fluorescence, 3 h | inhibition, % at 50 µM | hit rate 6.5% among 47,000 | AID 1645855
USP30 inh = human USP30 deubiquitinase inhibition; Q70CQ3; purified USP30, Ub-rhodamine cleavage fluorescence; inhibition, % at 25 µM; hit rate 5.3% among 47,000; AID 1645860
USP8 block = inhibitors of human USP8 deubiquitinase. P40818. purified USP8, Ub-rhodamine cleavage fluorescence, 30 min. inhibition, % at 20 µM. hit rate 4.2% among 47,000
USP10 inh = blocks human USP10 ubiquitin-rhodamine cleavage; Q14694; purified USP10, Ub-rhodamine fluorescence, 60 min; inhibition, % at 20 µM; hit rate 1.1% among 47,000; AID 1645856
USP7 inh = blocks human USP7 ubiquitin-rhodamine cleavage. inhibition, % at 20 µM. purified USP7, Ub-rhodamine cleavage fluorescence. hit rate 0.3% among 47,000
UCHL1 inh = human UCHL1 deubiquitinase inhibition; hit rate 0.2% among 47,000; AID 1645859; purified UCHL1, Ub-rhodamine cleavage fluorescence; inhibition, % at 20 µM; P09936
Each line names hits and unclear results; the compound was inactive in the other large screens. The list is not random: actives were taken first. Their share in the collection is about 13%. No stated cut-off is given here; in the data, active means inhibition above about 30%; inactive means the rest.

C=CCOc1nc(C)nc2c1sc1nc3c(cc12)COC(C)(C)C3	none
O=C(NC1CCCC1)c1cccc(N2CCCCS2(=O)=O)c1	none
C[C@@H]([C@H](N)C(=O)NC(C(=O)O)[C@H]1O[C@@H](n2ccc(=O)[nH]c2=O)C(O)C1O)[C@H](O)c1ccc(O)cn1 (some centres not stated)	none
Cc1cccc(-c2nnn3c2nc(NCC2CCCO2)c2ccccc23)c1 (configuration not stated)	USP17 inh 58, USP30 inh 66, USP8 block 67
O=C(Cn1ccc2ccc(N3CCOCC3)nc21)NCc1ccccc1F	none
O=C(Cn1c(=O)n(Cc2ccc3c(c2)OCO3)c(=O)c2ncccc21)c1ccc(Cl)cc1	USP30 inh 62, USP8 block 73
COc1cc2c(cc1OC)-c1cc(N(C(C)=O)c3ccc4c5c(cccc35)CC4)nc(=O)n1CC2	USP17 inh 38
O=C(Nc1nc2ccc(F)cc2s1)c1cc(Cl)sc1Cl	USP8 block 70
COCCCn1cnc2c(-c3ccccc3)cn(CC(=O)NCc3ccccc3)c2c1=O	none
Cc1ccc(NC(=O)c2cnc3c(c2)c(=O)n(C)c(=O)n3C)cc1	USP17 inh 62.4
CCCCNC(=O)c1cc(-c2ccc(C)cc2)n(C2CCS(=O)(=O)C2)n1 (configuration not stated)	none (no result: USP30 inh)
CCCc1cc(=O)[nH]c(N2CCN(c3ccccc3OC)CC2)n1	none
Cc1cc(C)nc(SCCn2c(N3CCC(Cc4ccccc4)CC3)nc3c2c(=O)n(C)c(=O)n3C)n1	USP17 inh 41.4, USP30 inh 56.2
O=C(CSc1ccc2nnc(-c3ccccc3)n2n1)c1ccccc1	USP8 block 79
COc1ccc(-c2cc(C(=O)N3CCN(c4ccccn4)CC3)[nH]n2)cc1	USP17 inh 46
CCOC(=O)c1cnn(-c2ccc(C(=O)NCCCN3CCCC3)cc2)c1N	none
CCN(CC)c1ccc2nnc(CCC(=O)NCc3ccc(F)cc3)n2n1	none
COc1cccc(NC(=O)c2cnc3c(c2)c(=O)n(C)c(=O)n3C)c1	USP30 inh 70.7
CCOc1cccc2c1OC(C)(C)[C@H]1CC3(CCN(C(=O)c4ccc(NC(C)=O)nc4)CC3)CO[C@H]21	none
CCc1ccccc1NC(=O)CCn1c(=O)c2cccn2c2ccccc21	USP8 block 37
Cn1cc2c(n1)C(C(=O)NCCc1c[nH]c3ccc(F)cc13)CNC2 (configuration not stated)	none
O=C(c1cnccn1)N1CCCC1c1cccc(Cc2ccc(Cl)cc2)n1 (configuration not stated)	none
Cc1nc2c(-c3ccccc3)noc2c(=O)n1CC(=O)O	USP30 inh 31.2
Cn1cccc1C(=O)C(=O)Nc1ccc(Cl)cc1Cl	none
Cc1ccc2cc(-c3noc(CCC(=O)NC4CCCC4)n3)c(=O)[nH]c2c1	USP8 block 74.6, USP10 inh 46.6, USP7 inh 41.0
COCCN1C(=O)c2ccccc2C(C(=O)NCc2ccccc2OC)C12CCCC2 (configuration not stated)	none
O=C1CC(c2ccc(Cl)cc2)c2c(nc(-c3ccccc3)[nH]c2=O)N1 (configuration not stated)	USP8 block 61
Cc1cccc(CN(CC(=O)NCCC2=CCCCC2)S(=O)(=O)c2ccc(Cl)cc2)c1	none
Cc1cc(C(=O)N2CCOCC2)c(C)n1-c1ccc(O)cc1	USP17 inh 86, USP8 block 94
O=C(CN1C(=O)c2ccccc2C1=O)Nc1nc(-c2ccc(Br)cc2)cs1	USP30 inh 47
O=C(CN1CN(c2ccccc2)c2ncccc2S1(=O)=O)Nc1ccc(F)cc1	none
COc1ccc(C2CC(=O)N(Cc3ccc(F)cc3)C(=O)C2)cc1OC	USP17 inh 47.2
Cc1ccc(CNS(=O)(=O)c2cc3[nH]c4c(c3cc2C)C(=O)CCC4)cc1	none
O=C(N[C@@H]1C[C@@H](Oc2ccccc2)[C@H](O)[C@H]1O)c1cccnc1	none
COc1ccc(NC(=O)c2ccccc2OCC(=O)Nc2ccccc2C(F)(F)F)c(C)c1	USP17 inh 79, USP8 block 52
COc1ccc(C(=O)Nc2cccc(-c3csc(C)n3)c2)cc1OC	none
